SMILES strings stand for the structures. Unmarked numbers belong to inactive results. Activity calls are given as the source filed them. Calls follow the shape of the full dose curve.
% is scaled to controls: 0 for no effect and ±100 for the full control effect.

For the experiment, the target named is Acetylcholinesterase (Homo sapiens) (UniProt P22303). The experiment can be described thus: Acetylcholinesterase (AChE) small molecule antagonists: enzyme-based qHTS assay with human liver microsomes (AID 1347399). Also: nearly all actives have a fitted effect of over 60% in size. The following applies: Potency: qHTS inhibition; outcome: qHTS inhibition; series mostly up to 115 µM; activity change, negative = inhibition: at the top concentration. The method in brief: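 Recombinant human AChE (50 mU/mL in the enzyme mix) and human liver microsomes (0.25 mg/mL final) were preincubated with compound and NADPH (0.25 mg/mL final) for 30 min at 37 C. Acetylthiocholine/DTNB was then added; thiocholine was read colorimetrically after 10 min at room temperature.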
Acetylcholinesterase (Homo sapiens), sequence (P22303 whole entry, looked up): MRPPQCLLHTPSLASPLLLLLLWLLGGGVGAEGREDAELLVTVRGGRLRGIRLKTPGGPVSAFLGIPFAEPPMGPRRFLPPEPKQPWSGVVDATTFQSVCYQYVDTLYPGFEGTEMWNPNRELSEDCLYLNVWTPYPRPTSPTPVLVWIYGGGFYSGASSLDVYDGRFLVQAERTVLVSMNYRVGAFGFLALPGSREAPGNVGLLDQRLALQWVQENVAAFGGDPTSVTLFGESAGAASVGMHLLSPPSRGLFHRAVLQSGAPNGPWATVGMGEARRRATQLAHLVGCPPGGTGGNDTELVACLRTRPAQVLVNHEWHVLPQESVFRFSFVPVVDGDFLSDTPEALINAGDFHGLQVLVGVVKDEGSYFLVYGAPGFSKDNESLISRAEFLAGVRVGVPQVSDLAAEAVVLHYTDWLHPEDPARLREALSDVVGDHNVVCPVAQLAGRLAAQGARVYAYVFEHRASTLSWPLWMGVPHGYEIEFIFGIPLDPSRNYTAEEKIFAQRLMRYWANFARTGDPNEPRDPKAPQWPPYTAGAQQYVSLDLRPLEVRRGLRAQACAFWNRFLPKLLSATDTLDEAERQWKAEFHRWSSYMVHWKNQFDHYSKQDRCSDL
On the technique in general: qHTS replaces the single test concentration by a dilution series.
Consider `O=C(O)Cn1c(=O)n(Cc2ccc(Br)cc2F)c(=O)c2ccc(Cl)cc21`, for which the Potency result is “inactive”.
Turning to `O=C(COCCOCCOCC(=O)Nc1c(I)cc(I)c(C(=O)O)c1I)Nc1c(I)cc(I)c(C(=O)O)c1I`, the “activity change, negative = inhibition” value is -0.252% [at 53 µM].
For the molecule `COc1cc(C=O)ccc1OC(=O)C(C)C`, the “activity change, negative = inhibition” value was -0.431%.
Regarding `C#CC(C)(CC)OC(=O)c1ccccc1C(=O)O` (stereo not drawn), the “activity change, negative = inhibition” value is -0.325% [at 53 µM].
Turning to `CC(C)(C)C(=O)NCCCC(=O)O`, the “activity change, negative = inhibition” value was 0.84% [at 53 µM].
In the case of `O=C(O)CCSCCC(=O)O`, the “activity change, negative = inhibition” value was 0.266%.
Still for that read-out and setting: to `CC1(C)[C@@H]2CC[C@@]1(C)[C@H](O)C2` belongs 0.595%; to `CCN1C(=O)c2ccccc2C1Nc1ccc(OCCN2CCCCC2)cc1` (stereo not drawn), 0.17% [at 53 µM]; to `Cc1ccc(Nc2c(F)cccc2Cl)c(CC(=O)O)c1`, 0.143% [at 53 µM].
On to `CC(C)(C(=O)c1cccnc1)c1cccnc1`, for which the “activity change, negative = inhibition” value is 0.84% [at 53 µM].
Take `C#Cc1ccc(-c2ccccc2F)cc1`: the “activity change, negative = inhibition” value is -1.17% [at 53 µM].
With `Nc1ccc(S(=O)(=O)c2ccc(N)cc2)cc1`, the Potency result was “inactive”.
In the case of `COc1cc(C(=O)N2CCCCCCC2)cc(OC)c1OC`, the “activity change, negative = inhibition” value was -0.147% [at 53 µM].
Take `Nc1ccc(C(=O)O)cc1`: the Potency result was “inactive”.
For `CC(=O)OCC(COC(C)=O)OC(C)=O`, the Potency entry is “inactive”.
`CN1C[C@@H]2C[C@H]1CN2c1cc2c(cc1F)c(=O)c(C(=O)O)cn2C1CC1`: the activity change, negative = inhibition was 0.0665% [at 23.6 µM].
Regarding `CCCCCCC`, the “activity change, negative = inhibition” value is 0.815%.
With `CC(=O)Nc1ccc(/C=N/NC(N)=S)cc1`, the “activity change, negative = inhibition” value is -2.02% [at 53 µM].
Consider `CC1(C)Oc2ccc(C#N)cc2[C@@H](N2CCCC2=O)[C@@H]1O`, for which the “activity change, negative = inhibition” value is -6.63% [at 53 µM].
Take `O=C(Cl)c1ccccc1[N+](=O)[O-]`: the “activity change, negative = inhibition” value was 0.0178%.
For the molecule `C=C(C)[C@H]1CC=C(C)C(=O)C1`, the Potency entry is “inactive”.
For the molecule `CC(C)CCCC(C)N` (stereo not drawn), the “activity change, negative = inhibition” value was -0.9% [at 53 µM].
With `CCO[Si](CCC#N)(OCC)OCC`, the Potency result was “inactive”.
